# Source: PubChem BioAssay (several laboratories)
# Efflux pump inh = blocks antifungal efflux pumps in multiplex yeast assay. S. cerevisiae Candida pump triplex, Nile Red efflux. inhibition, % at 10 µM. actives 0.44% (n = 330,000). AID 485275;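 active means plate passing quality check with inhibition over a set limit, or well fluorescence over plate mean plus 4 SD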;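 further: Nile Red retained in pooled yeast measured as flow cytometry median fluorescence; 0% = buffer negative control and 100% = Enniatin B positive control; higher means more Nile Red kept so more efflux inhibition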
# GC-A act = GC-A (human) enzyme activation | P16066 | HEK293 GC-A cells, cGMP TR-FRET, EC30 ANP; 0% at EC30 ANP, 100% saturating ANP | activation, % at 10 µM | actives 0.14% (n = 370,000); in the data active means activation above about 40%
# A1 inh = inhibitors of the anti-apoptotic protein A1, read as caspase activation | MEF A1-2A-BIM cells, Caspase-Glo 3/7 luminescence, 3 h; percent of clofoctol response, vehicle zero | caspase activation, % (no concentration beside the values) | AID 2462 | actives 0.066% (n = 330,000);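 active means over half of replicate activation scores above 10%, or exactly half above 10 with the replicate mean above 10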
# HSV augment = HSV replication enhancement; HSV replication augmentation in cells, fold increase; maximum fold increase; actives 0.005% (n = 220,000); in the data active means maximum fold increase above about 1.5; tested in PC3 cells
# H9c2 TAG inh = reduces triacylglycerol accumulation in H9c2 cells. Nile Red lipid (TAG) fluorescence; cells loaded with 200 µM oleic acid. inhibition, % at 12.5 µM. actives 0.66% (n = 230,000). AID 651582;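 active means pattern-corrected inhibition of lipid staining of at least 50% with the nuclear-stain viability signal not falling by more than 50%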;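 further: 0% = DMSO wells and 100% = triacsin C control wells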
# NPR2 activator = GC-B (human) receptor activation. HEK293-GC-B cells, CNP EC30, cGMP TR-FRET; 0% at EC30 CNP, 100% saturating CNP. actives 0.11% (n = 370,000). P20594. activation, % at 10 µM;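 active means activation at 10 µM reaching about 35% in either raw or pattern-adjusted values, limit read from the data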
# Target sequence (P20594 whole entry, looked up): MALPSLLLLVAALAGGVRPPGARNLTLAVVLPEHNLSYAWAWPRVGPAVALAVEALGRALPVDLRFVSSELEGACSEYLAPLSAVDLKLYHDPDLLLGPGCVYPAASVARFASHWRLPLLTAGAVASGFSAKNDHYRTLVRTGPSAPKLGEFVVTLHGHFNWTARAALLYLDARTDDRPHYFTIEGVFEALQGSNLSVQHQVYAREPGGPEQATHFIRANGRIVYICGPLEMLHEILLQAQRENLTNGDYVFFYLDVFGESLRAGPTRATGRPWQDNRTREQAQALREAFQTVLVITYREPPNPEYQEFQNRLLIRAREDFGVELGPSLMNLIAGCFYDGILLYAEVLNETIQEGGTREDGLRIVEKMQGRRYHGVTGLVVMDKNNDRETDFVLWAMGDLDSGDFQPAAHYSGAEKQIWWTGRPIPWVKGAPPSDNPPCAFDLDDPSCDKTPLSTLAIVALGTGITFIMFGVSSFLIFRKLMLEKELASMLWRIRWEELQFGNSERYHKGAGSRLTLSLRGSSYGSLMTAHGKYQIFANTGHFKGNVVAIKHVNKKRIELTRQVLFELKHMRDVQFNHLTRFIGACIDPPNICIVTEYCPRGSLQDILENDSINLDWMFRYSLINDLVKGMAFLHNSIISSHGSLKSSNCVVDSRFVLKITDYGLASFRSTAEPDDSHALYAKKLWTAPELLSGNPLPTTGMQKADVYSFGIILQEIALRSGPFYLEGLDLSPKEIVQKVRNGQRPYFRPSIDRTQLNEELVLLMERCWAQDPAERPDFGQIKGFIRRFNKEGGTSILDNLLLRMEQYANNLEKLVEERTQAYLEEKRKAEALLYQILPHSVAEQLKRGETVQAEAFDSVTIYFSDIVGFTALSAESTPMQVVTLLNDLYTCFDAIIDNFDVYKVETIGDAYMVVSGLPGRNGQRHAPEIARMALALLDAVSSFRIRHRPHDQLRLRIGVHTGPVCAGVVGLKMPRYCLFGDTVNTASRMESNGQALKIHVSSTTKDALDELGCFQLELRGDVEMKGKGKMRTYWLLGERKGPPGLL
# Cmpd fluor yeast = flagged as fluorescent in efflux inhibitor counter-screen. actives 4% (n = 1,700). shares compounds with Efflux pump inh. AID 588517. S. cerevisiae AD/pABC3, compound fluorescence, flow cytometry. fluorescence ratio to DMSO, % at 10 µM;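 active means fluorescence ratio to DMSO above its plate's cutoff, the plate mean ratio plus 5 SD, cut at about 210% in these data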;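 further: unstained yeast with no Nile Red so the signal is compound autofluorescence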
# Mdr1 pump inh = inhibitors of Candida albicans Mdr1 efflux pump | S. cerevisiae AD/CaMDR1, Nile Red efflux, flow cytometry | shares compounds with Efflux pump inh | AID 588518 | inhibition, % at 10 µM | actives 1% (n = 1,700); in the data active means inhibition above about 26%;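 further: 0% = DMSO vehicle and 100% = reference inhibitor; higher means more Nile Red retained so more efflux inhibition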
# CaCdr2 efflux inh = blocks the Candida albicans Cdr2 efflux pump in yeast; shares compounds with Efflux pump inh; S. cerevisiae AD/CaCDR2, Nile Red retention, flow cytometry; Nile Red retention ratio vs DMSO, % at 10 µM; actives 4% (n = 1,700); AID 588520; in the data active means Nile Red retention ratio vs DMSO above about 190%;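 further: higher ratio means more blocking of Cdr2 efflux of the dye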
# Cdr1 pump inh = blocks the Candida albicans Cdr1 efflux pump in yeast | actives 1% (n = 1,700) | inhibition, % at 10 µM | shares compounds with Efflux pump inh | AID 588522 | S. cerevisiae AD/CaCDR1, Nile Red efflux, flow cytometry;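 active means inhibition above the screen-wide mean plus twice its standard deviation, cut at about 32% in these data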
# Numbers without * were called inactive; i = inactive; / = no result given. Most compounds without a hit are left out; they make up all but 1% or so of the library.
SMILES,Efflux pump inh,GC-A act,A1 inh,HSV augment,H9c2 TAG inh,NPR2 activator,Cmpd fluor yeast,Mdr1 pump inh,CaCdr2 efflux inh,Cdr1 pump inh
CCCCCNC(=O)CCCCn1c(=O)[nH]c2cc(OCC)c(OCC)cc2c1=O,0.0,-4.3,0.5,i,36.0,-3.0,/,/,/,/
COc1ccccc1C(=O)N(NC(=O)Oc1ccccc1)C(C)(C)C,5.8*,2.9,0.9,i,/,3.5,98.6,-0.1,112.0,-0.3
COc1ccccc1NC(=O)N1CCC(C(=O)c2ccc(F)cc2)CC1,7.5*,1.0,0.3,i,/,-3.3,103.1,0.3,100.7,0.1
CCc1c(C)nc2cc(-c3cc(OC)cc(OC)c3)nn2c1N1CCN(CCN2CCOCC2)CC1,1.6*,9.6,0.2,i,40.5,4.7,82.2,0.1,89.0,-0.2
CC(C)C[C@@H]1COc2cc(F)ccc2S(=O)(=O)N1C,/,-1.4,/,/,/,1.6,/,/,/,/
O=C1C=CC(=Nc2cccc3c2C(=O)c2ccccc2-3)O1,/,/,/,/,-1.7,/,/,/,/,/
C=CC[C@H](CC(=O)N(CCO)Cc1ccccc1)C(=O)N[C@H](COC(=O)[C@@H](CC=C)Cc1ccc(F)cc1)Cc1c[nH]c2ccccc12,0.5,-6.7,0.0,/,25.5,-11.3,/,/,/,/
CC(/C=C1\SC(=S)N(CCC(=O)Nc2ccccc2O)C1=O)=C\c1ccccc1,-0.1,3.5,-1.5,/,15.0,0.7,/,/,/,/
O=C(CSc1nnc(CNc2cccc(Cl)c2)o1)OC1CCCCC1,0.0,19.8,0.7,i,2.7,-7.0,/,/,/,/
Cc1ccccc1NC(=O)OCCCN1C(=O)CCC12CCC(C)CC2 (centres undefined),/,-2.1,/,/,/,-7.8,/,/,/,/
CC(C)(C)c1ccc(C(=O)Nc2cc(Cl)c(F)cc2C(=O)O)cc1,/,2.2,/,/,/,-9.1,/,/,/,/
COc1ccc(NC(=O)CSc2ncn[nH]2)c([N+](=O)[O-])c1,-0.1,1.1,-0.2,i,/,-1.1,/,/,/,/
O=C1/C(=C/c2cccc(Br)c2)SC(=S)N1/N=C/c1cc([N+](=O)[O-])ccc1O,0.0,5.9,-0.4,i,0.8,1.2,96.6,0.1,83.1,-0.1
CN(C)c1ccc(/C=C2/C=C(c3ccc4c(c3)CCCC4)OC2=O)cc1,0.8*,2.5,0.3,i,1.5,5.3,132.0,0.1,147.5,0.0
Cc1cc(F)ccc1S(=O)(=O)Nc1ccc(O)c(Sc2ncn[nH]2)c1,0.0,1.6,-0.4,/,/,-9.9,104.5,-0.1,100.1,0.1
COc1ccc(CNC(=O)/C=C/C(=O)O)cc1OC,5.5*,0.0,1.2,i,/,3.1,101.4,-0.1,95.6,-0.1
CCCOc1ccc(C(=O)NC(=S)N2CCN(c3ncc4c(=O)c(C(=O)O)cn(CC)c4n3)CC2)cc1,/,0.8,/,/,9.0,1.9,/,/,/,/
CCOc1ccccc1NC(=O)Cn1[nH]c(=O)c2ccccc2c1=O,0.0,/,0.4,i,-6.0,/,/,/,/,/
N#CCCn1cc(/C=N/O)c(-c2ccc(Cl)cc2)n1,6.7*,4.7,-0.7,i,/,-4.7,104.5,-0.3,102.9,0.0
COc1ccc(C2=CC(=O)C[C@H](c3ccc(OC)cc3)C2)cc1,0.0,1.9,-1.7,/,/,1.9,/,/,/,/
O=C(C1CC1)n1ccc2ccc(-c3ccc4ccn(Cc5ccccc5)c4c3)cc21,/,-3.1,/,/,/,2.1,/,/,/,/
COc1ccc(NC2=Nc3ccccc3N3C2=Nc2c(c(C)nn2-c2ccc(C)cc2)C3c2cccnc2)cc1 (centres undefined),0.3,6.8,-1.1,i,/,-5.5,/,/,/,/
Cc1ccc(OCC(=O)Nc2cnn(CCCC(=O)O)c2)c([N+](=O)[O-])c1,3.9*,-0.2,0.3,i,7.8,-3.0,148.7,1.8,93.0,0.0
O=C(c1cc2c(ccc3ccccc32)o1)N1CCN(c2ncc(C(F)(F)F)cc2Cl)CC1,51.7*,-6.9,0.0,i,0.8,-4.1,101.8,-0.3,93.0,0.0
CCCC/C=C1/C(c2ccccc2)N(Cc2ccc(OC)cc2OC)C2=NC(c3ccccc3)CC(=O)N21 (centres undefined),/,-3.4,/,/,/,-5.4,/,/,/,/
SMILES,Efflux pump inh,GC-A act,A1 inh,HSV augment,H9c2 TAG inh,NPR2 activator,Cmpd fluor yeast,Mdr1 pump inh,CaCdr2 efflux inh,Cdr1 pump inh
C#CC[N+](C)(C)CCCCCCCCCCCC,1.0*,4.4,-0.2,i,-20.3,6.2,100.0,-0.3,494.5*,-0.1
Cc1ccc(CN2CC(C(=O)Nc3ccc(S(=O)(=O)N4CCCCC4)cc3)CC2=O)cc1 (centres undefined),16.2*,0.7,0.1,/,-15.9,-4.7,96.6,-0.2,110.3,0.1
Cc1nc2ccc(S(=O)(=O)NCC(=O)N(C)Cc3ccccc3F)cc2s1,/,3.9,/,/,/,9.0,/,/,/,/
COc1ccccc1Cn1c(=O)c2ccccc2n2c(SCC(=O)N3CCCCC3)nnc12,1.6*,-2.5,1.0,i,/,-2.2,111.1,-0.1,110.2,0.1
COc1ccc(C2CC3CN(C4CCCCC4)C(=O)C3N2C)cc1 (centres undefined),/,-2.0,/,/,/,1.6,/,/,/,/
CCN1CCN(C(=O)/C=C/c2ccc([N+](=O)[O-])cc2)CC1,0.1,-0.4,0.5,i,-11.5,5.7,/,/,/,/
Cc1cccc(CCNC(=O)CSc2nc3c([nH]2)c(=O)n(C)c(=O)n3C)c1,/,-1.4,/,/,/,1.4,/,/,/,/
Cc1cccc(NS(=O)(=O)c2ccccc2)n1,0.0,4.2,0.8,i,/,1.6,/,/,/,/
S=C(Nc1ccccc1I)OC1CCC12CCC(c1ccccc1)CC2 (centres undefined),/,2.0,/,/,/,-2.8,/,/,/,/
O=C(c1ccc(Cl)cc1)[C@@H]1[C@@H]2C(=O)N(c3ccc(Cl)cc3)C(=O)[C@@H]2C2c3ccccc3C=NN21 (some centres undefined),0.6*,-0.6,-0.6,i,/,-5.0,113.2,0.3,89.0,0.1
C1CCc2c(c(N3CCOCC3)nc3sc4c(N5CCOCC5)nnnc4c23)C1,/,2.9,/,/,-0.2,-3.4,/,/,/,/
